Reference: the supplement of paper PMC12282887
± gives the standard deviation of the averaged measurements.

Legend:
Test in all cases: promoter activity interaction Z-score (Lux/OD deviation from empty-vector control); higher = stronger promoter induction by the compound
[1] = tested on: E. coli BW25113 acrABp lux reporter
Outline: (§1)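 At 37°C, E. coli BW25113 reporter cultures in 40 µl LB Lennox in 384-well plates were read for OD600 and luminescence every 30 min for 12 h. Windows were 0–8 h for wild type and 1–9 h for deletion strains, and wells under 10% of the median growth value were removed. The score is the Z-transformed residual of growth-normalised luminescence against a control fit.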

[2] = tested on: E. coli BW25113 marRABp lux reporter
Outline: as §1

[3] = tested on: E. coli BW25113 micFp lux reporter
Outline: as §1

[4] = tested on: E. coli BW25113 ompFp lux reporter
Outline: as §1

[5] = tested on: E. coli BW25113 robp lux reporter
Outline: as §1

[6] = tested on: E. coli BW25113 soxSp lux reporter
Outline: as §1

[7] = tested on: E. coli BW25113 tolCp lux reporter
Outline: as §1

[8] = 0.11 µg/ml, genetic background: wild type
[9] = 0.11 µg/ml, genetic background: ΔmarA
[10] = 0.11 µg/ml, genetic background: Δrob
[11] = 0.11 µg/ml, genetic background: ΔsoxS
[12] = 0.23 µg/ml, genetic background: wild type
[13] = 0.23 µg/ml, genetic background: ΔmarA
[14] = 0.23 µg/ml, genetic background: Δrob
[15] = 0.23 µg/ml, genetic background: ΔsoxS
[16] = 0.46 µg/ml, genetic background: wild type
[17] = 0.46 µg/ml, genetic background: ΔmarA
[18] = 0.46 µg/ml, genetic background: Δrob
[19] = 0.46 µg/ml, genetic background: ΔsoxS

N[C@@H](C(=O)N[C@@H]1C(=O)N2C(C(=O)O)=C(Cl)CS[C@H]12)c1ccccc1 [Cefaclor]
promoter activity interaction Z-score [1, 8]: -0.0672 ± 0.0046 | promoter activity interaction Z-score [1, 9]: 0.0667 ± 0.63 | promoter activity interaction Z-score [1, 10]: -0.0825 ± 0.022 | promoter activity interaction Z-score [1, 11]: 0.202 ± 0.33 | promoter activity interaction Z-score [1, 12]: 0.0822 ± 0.27 | promoter activity interaction Z-score [1, 13]: -0.226 ± 0.26 | promoter activity interaction Z-score [1, 14]: -0.0254 ± 0.2 | promoter activity interaction Z-score [1, 15]: 0.108 ± 0.18 | promoter activity interaction Z-score [1, 16]: -0.327 ± 0.23 | promoter activity interaction Z-score [1, 17]: 0.267 ± 0.91 | promoter activity interaction Z-score [1, 18]: 0.0322 ± 0.2 | promoter activity interaction Z-score [1, 19]: 0.0468 ± 0.32 | promoter activity interaction Z-score [2, 8]: -0.22 ± 0.046 | promoter activity interaction Z-score [2, 9]: -0.342 ± 0.017 | promoter activity interaction Z-score [2, 10]: 0.00564 ± 0.3 | promoter activity interaction Z-score [2, 11]: 0.0816 ± 0.011 | promoter activity interaction Z-score [2, 12]: 0.101 ± 0.062 | promoter activity interaction Z-score [2, 13]: -0.215 ± 0.016 | promoter activity interaction Z-score [2, 14]: -0.0669 ± 0.059 | promoter activity interaction Z-score [2, 15]: -0.244 ± 0.22 | promoter activity interaction Z-score [2, 16]: -0.245 ± 0.15 | promoter activity interaction Z-score [2, 17]: 0.298 ± 0.42 | promoter activity interaction Z-score [2, 18]: 0.0148 ± 0.0067 | promoter activity interaction Z-score [2, 19]: -0.145 ± 0.23 | promoter activity interaction Z-score [3, 8]: -0.186 ± 0.14 | promoter activity interaction Z-score [3, 9]: -0.0579 ± 0.053 | promoter activity interaction Z-score [3, 10]: -0.0069 ± 0.16 | promoter activity interaction Z-score [3, 11]: -0.168 ± 0.014 | promoter activity interaction Z-score [3, 12]: 0.286 ± 0.18 | promoter activity interaction Z-score [3, 13]: 0.0237 ± 0.12 | promoter activity interaction Z-score [3, 14]: -0.137 ± 0.035 | promoter activity interaction Z-score [3, 15]: -0.23 ± 0.11 | promoter activity interaction Z-score [3, 16]: -0.0523 ± 0.022 | promoter activity interaction Z-score [3, 17]: -0.0548 ± 0.1 | promoter activity interaction Z-score [3, 18]: 0.072 ± 0.35 | promoter activity interaction Z-score [3, 19]: 0.0997 ± 0.0034 | promoter activity interaction Z-score [4, 8]: -0.0486 ± 0.033 | promoter activity interaction Z-score [4, 9]: 0.00202 ± 0.074 | promoter activity interaction Z-score [4, 10]: -0.037 ± 0.097 | promoter activity interaction Z-score [4, 11]: 0.00353 ± 0.4 | promoter activity interaction Z-score [4, 12]: 0.205 ± 0.32 | promoter activity interaction Z-score [4, 13]: -0.158 ± 0.14 | promoter activity interaction Z-score [4, 14]: 0.0924 ± 0.14 | promoter activity interaction Z-score [4, 15]: -0.0604 ± 0.083 | promoter activity interaction Z-score [4, 16]: -0.3379 ± 0.00077 | promoter activity interaction Z-score [4, 17]: 0.243 ± 0.29 | promoter activity interaction Z-score [4, 18]: 0.261 ± 0.15 | promoter activity interaction Z-score [4, 19]: 0.0432 ± 0.23 | promoter activity interaction Z-score [5, 8]: 0.143 ± 0.35 | promoter activity interaction Z-score [5, 9]: -0.548 ± 0.49 | promoter activity interaction Z-score [5, 10]: -0.0741 ± 0.49 | promoter activity interaction Z-score [5, 11]: -0.204 ± 0.27 | promoter activity interaction Z-score [5, 12]: 0.403 ± 0.76 | promoter activity interaction Z-score [5, 13]: -0.533 ± 0.12 | promoter activity interaction Z-score [5, 14]: -0.17 ± 0.038 | promoter activity interaction Z-score [5, 15]: 0.0114 ± 0.73 | promoter activity interaction Z-score [5, 16]: -0.312 ± 0.44 | promoter activity interaction Z-score [5, 17]: -0.025 ± 0.62 | promoter activity interaction Z-score [5, 18]: -0.475 ± 0.67 | promoter activity interaction Z-score [5, 19]: -0.073 ± 1.2 | promoter activity interaction Z-score [6, 8]: 0.0812 ± 0.014 | promoter activity interaction Z-score [6, 9]: 0.114 ± 0.011 | promoter activity interaction Z-score [6, 10]: 0.166 ± 0.057 | promoter activity interaction Z-score [6, 11]: 0.145 ± 0.29 | promoter activity interaction Z-score [6, 12]: 0.222 ± 0.12 | promoter activity interaction Z-score [6, 13]: 0.143 ± 0.22 | promoter activity interaction Z-score [6, 14]: 0.159 ± 0.22 | promoter activity interaction Z-score [6, 15]: 0.00336 ± 0.19 | promoter activity interaction Z-score [6, 16]: -0.146 ± 0.12 | promoter activity interaction Z-score [6, 17]: -0.0654 ± 0.045 | promoter activity interaction Z-score [6, 18]: 0.255 ± 0.11 | promoter activity interaction Z-score [6, 19]: -0.0397 ± 0.37 | promoter activity interaction Z-score [7, 8]: -0.564 ± 0.28 | promoter activity interaction Z-score [7, 9]: 0.134 ± 0.67 | promoter activity interaction Z-score [7, 10]: 0.613 ± 0.26 | promoter activity interaction Z-score [7, 11]: -0.636 ± 0.056 | promoter activity interaction Z-score [7, 12]: 0.674 ± 0.6 | promoter activity interaction Z-score [7, 13]: -0.149 ± 1.3 | promoter activity interaction Z-score [7, 14]: 0.0751 ± 0.037 | promoter activity interaction Z-score [7, 15]: -0.124 ± 0.055 | promoter activity interaction Z-score [7, 16]: -0.115 ± 0.33 | promoter activity interaction Z-score [7, 17]: -0.727 ± 1.3 | promoter activity interaction Z-score [7, 18]: -0.374 ± 0.56 | promoter activity interaction Z-score [7, 19]: -0.124 ± 0.67
